Here are results for 40 compounds from PubChem BioAssay (EPA / NIEHS).

Activity calls are given as the source filed them. Rule for the calls: active = hit-call score of the fitted dose curve at least 0.9, where 1 is the maximum; inactive = score below 0.9.

Read-out in this test: ABC Transporter (ABCC3), ABCC3 (gene 8714)
Kind of test: LTEA_HepaRG_ABCC3: Life Technologies and Expression Analysis (LTEA) Assay for ABC Transporter (ABCC3) using HepaRG (AID 2283462). The note with it: mRNA level, 48 h; actives raise or lower the signal. How it is done:
LTEA_HepaRG is a cell based, multiplexed-readout assay that uses HepaRG, a human liver cell line, with measurements taken at 48 hours after chemical dosing on a 96-well plate.LTEA_HepaRG_ABCC3 is one of 102 assay component(s) measured in the LTEA HepaRG cell culture assay. It is a marker of NR mediated transport.Data from the assay component LTEA_HepaRG_ABCC3 was analyzed into 1 endpoint. This assay endpoint, LTEA_HepaRG_ABCC3, was analyzed with bidirectional fitting relative to DMSO as the negative control and baseline of activity. Using a type of inducible reporter, measures of mRNA induction for gain or loss-of-signal activity can be used to understand regulation of transcription factor activity. To generalize the intended target to other relatable targets, this assay endpoint is annotated to the transporter intended target family, where the subfamily is ABC transporter.
A total of 1060 chemcials from the ToxCast library were tested in eight-point concentration-response experiments. Cell culture and cytotoxicity assays were conducted at Thermo Fisher Scientific's Custom Services facility (Madison, WI). A single lot of human HepaRG cells (Thermo Fisher Scientific, Frederick, MD) was used for the cell culture experiments. 96-well format collagen type I coated plates of human HepaRG cells were prepared using established methods. Briefly, cryopreserved HepaRG cells were thawed, plated at a density of approximately 100,000 cells/well in HepaRG Thaw, Plate, and General Purpose media (HPRG770, Thermo Fisher Scientific), and incubated for 48 hours. 0.5% DMSO was selected as vehicle control to balance the requisite need of DMSO in HepaRG cultures to maintain differentiation (for example, baseline metabolism, proportions of hepatocytes vs. cholangiocytes), while enabling further hepatic receptor pathway activation (for example, PXR and CAR) in response to chemical exposure. 48 hours after plating, the culture medium was replaced with HepaRG Serum-Free Incudtion Media. Cells were exposed to each test chemical in duplicate and maintained in CO2 incubators for another 48 hours. Chemical plates were thawed to room temperature and 200x concentrations of treatment groups were prepared. 8-point conentration-reponse curves were made with the highest exposure at 100 uM, followed by half-log dilutions, all in 0.5% DMSO. Each test plate contained variouse controls, induction positive controls (1mM phenobarbital), cytotoxicity positive controls ([…] aflatoxin B1), vehicle controls (0.5% DMSO), and total lysis controls (0.5% DMSO). Cell morphology images were taken using an Essen IncuCyte FLR automated microscope, with six 96-well plates imaged in about 24 minutes. Images were captured and exported and JPEG files. Spent culture media was transfered to black-well plates for the LDH assay, and remaining media was sorted at -80 C for later use. Cells were treated with RLT buffer and frozen until shipped for gene expression analysis. Total RNA was isolated from the cell suspension in 75 uL of Buffer RLT (Qiagen, Germantown, MD 20874) by Quintiles/Expression Analysis (Durham, NC) using a custom isolation procedure. Total RNA from each plate well was transferred to a preamplification plate. Fluidigm's 96.96 Dynamic ArrayTM (Fluidigm, Amsterdam, the Netherlands) technology was used for gene expression analyses by quantitative reverse transcription polymerase chain reaction (qRT-PCR, performed by Quintiles/Expression Analysis, Durham, NC)89. Standard TaqManTM Assays (Applied Biosystems/ThermoFisher Scientific, Foster City, CA) were used to assess the expression of 93 genes selected based on their selectivity and sensitivity to important hepatic receptors known to be modulated by environmental chemicals; importance in human hepatocyte functionality; and hepatotoxicity. […]
Regarding `C[C@]12CC[C@@H]3c4ccc(O)cc4CC[C@H]3[C@@H]1CC[C@H]2O`, the outcome was inactive.

Consider `O=C1O[C@H]([C@@H](O)CO)C(O)=C1O`, for which the call was inactive.

In the case of `CC(=O)N1CCN(c2ccc(OC[C@H]3CO[C@](Cn4ccnc4)(c4ccc(Cl)cc4Cl)O3)cc2)CC1`, the AC50 was 91.8 µM (active).

With `O=CCCCC=O`, the compound was classed as inactive.

For the compound `OCCO`, the compound was classed as inactive.

Turning to `CCN(Cc1cccnc1)C(=O)c1cccc(Cl)c1[C@]1(C)C(=O)N(Cc2ccc(OC)cc2OC)c2ccc(Cl)cc21`, the compound was called inactive.

As for `Cc1c2ccccc2c(C)c2c1ccc1ccccc12`, the AC50 was 12.7 µM (active).

Regarding `CCCCOC(=O)CC(CC(=O)OCCCC)(OC(C)=O)C(=O)OCCCC`, the compound was called inactive.

`O=C1c2ccccc2C(=O)N1CCc1noc(-c2ccc(CN3CCCCCC3)s2)n1`: the compound was called inactive.

With `O=C1CCC(C2CCCCC2)CC1`, the compound was called inactive.

Consider `CCN(CC)C(=O)c1cc(S(=O)(=O)Cc2ccccc2)c(N2CCC(c3ccccc3)CC2)cc1N(CC)CCN(C)C`, for which the AC50 was 31 µM (active).

With `O=c1ccc2ccccc2o1`, the compound was classed as inactive.

With `Cc1cccc2ccccc12`, the call was inactive.

Regarding `O=c1[nH]sc2ccccc12`, the compound was called inactive.

Consider `CCCC(=O)OCCC(C)C`, for which the result was inactive.

`CN1C(=O)CC[C@H]1c1cccnc1`: the call was inactive.

As to `CCCCCCCCCCCCO`, the compound was classed as inactive.

Take `O=C(O)c1ccccc1-n1cc(C(=O)O)c(=O)c2cc(Nc3c(F)cc(F)cc3Cl)c(Cl)cc21`: the result was inactive.

For `OC12N=C(c3ccccc3)SC1Cc1cc(Cl)ccc12` (stereo not given), the concentration at half-maximal activity (AC50) is 21 µM (active).

With `COc1ccc2cc(S(=O)(=O)N[C@H](CC(=O)N[C@H](Cc3ccc(CN4[C@H](C)CCC[C@@H]4C)cc3)C(=O)N(C)C(C)C)c3ccc4c(c3)OCO4)ccc2c1`, the AC50 is 11.2 µM (active).

In the case of `CCCOC(=O)c1cc(O)c(O)c(O)c1`, the compound was classed as inactive.

`CC(C)(O)c1ccc(CNC(=O)c2cccnc2Oc2ccc3nonc3c2)cc1`: the call was inactive.

Consider `CC[C@H](NC(=O)c1cc(F)ccc1NS(=O)(=O)c1cccc2cccnc12)c1ccccc1`, for which the result was inactive.

As to `c1ccc2n[nH]nc2c1`, the call was inactive.

Consider `O=C(O)Cn1c(=O)n(Cc2ccc(Br)cc2F)c(=O)c2ccc(Cl)cc21`, for which the call was inactive.

In the case of `NC(=O)c1nc(-c2cccc(-c3cc(F)ccc3OCC(F)(F)C(F)(F)F)c2)n[nH]1`, the AC50 is 84 µM (active).

Consider `Cc1cn([C@H]2C[C@H](N=[N+]=[N-])[C@@H](CO)O2)c(=O)[nH]c1=O`, for which the call was inactive.

In the case of `Cc1ccc2oc(CN(Cc3ccccc3)C(=O)Nc3c(F)cc(F)cc3F)c(-c3ccc(Cl)cc3)c2c1`, the compound was classed as inactive.

With `O=C(Nc1ccc(Cl)cc1)Nc1ccc(Cl)c(Cl)c1`, the compound was called inactive.

`CCCCCc1ccc(N)cc1`: the compound was classed as inactive.

As for `CCCCCCCCCC(=O)O`, the compound was classed as inactive.

In the case of `CN(C)C(=O)C1(N2CCCCC2)CCN(CC[C@@]2(c3ccc(Cl)c(Cl)c3)CN(C(=O)c3ccccc3)CCO2)CC1`, the AC50 is 79.4 µM (active).

Turning to `CCCCCCCCN(C)CCCCCCCC`, the call was inactive.

As to `CCOC(=O)O[C@H](C)OC(=O)c1ccc2c(c1)cc(C(=O)NC1CCN(C(C)C)CC1)n2Cc1cc(-c2ccc(Cl)s2)on1`, the call was inactive.

For `CCCCCCCCCCCO`, the compound was called inactive.

Turning to `CN1C(=O)N(c2ccccc2Br)Cc2cnc(Nc3ccc4c(c3)OCC(CO)O4)nc21` (stereo not given), the AC50 is 28.6 µM (active).

For the compound `CCCCOC(=O)c1ccc(O)cc1`, the result was inactive.

In the case of `O=C=NCCCCCCN=C=O`, the call was inactive.

Regarding `CC(C)(C)c1cc(/C=C2\SC(N)=NC2=O)cc(C(C)(C)C)c1O`, the AC50 was 50 µM (active).

As to `Oc1ccc2ccccc2c1`, the outcome was inactive.

In general, AC50 refers to the midpoint of the concentration-response curve, whichever way the signal moves.
